Read-out in experiment [1]: Epidermal growth factor receptor (EGFR), EGFR (gene 1956)
Kind of experiment: BSK_hDFCGF_EGFR: BioMAP Diversity Plus: hDFCGF Assay for Epidermal growth factor receptor (EGFR) Biomarker Activity (AID 2283057). Conditions: primary human foreskin fibroblasts; actives raise or lower the signal. In a few lines: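 EGFR levels by ELISA in human dermal fibroblast cultures, 24 h post-treatment, fitted bidirectionally versus DMSO. Parallel wells stained with sulforhodamine B to detect overt cytotoxicity.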

Read-out in experiment [2]: Interleukin-8 (IL8), CXCL8 (gene 3576)
Kind of experiment: BSK_hDFCGF_IL8: BioMAP Diversity Plus: hDFCGF Assay for Interleukin-8 (IL8) Biomarker Activity (AID 2283058). The conditions noted are these: primary human foreskin fibroblasts; actives raise or lower the signal. In a few lines: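 Primary human foreskin fibroblasts (hDFCGF system) dosed with chemical; IL-8 measured by ELISA 24 hours later. Bidirectional curve fitting relative to DMSO baseline; cytotoxicity tracked in parallel cultures by SRB total protein staining.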

A short description of experiment [3]: BSK_hDFCGF_Proliferation: Cell Proliferation Assessment in the BioMAP Diversity Plus: hDFCGF Assay (AID 2283059).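 Further: curves fitted for both rise and fall of signal versus DMSO baseline.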 Conditions: primary human foreskin fibroblasts. In a few lines: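 Sub-confluent human foreskin fibroblast cultures receive test chemical […]. Relative cell number is quantified by sulforhodamine B staining (0.1%, after 10% TCA fixation) at 560 nm, with bidirectional fitting referenced to DMSO.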

Read-out in experiment [4]: Macrophage colony-stimulating factor (MCSF), CSF1 (gene 1435)
Kind of experiment: BSK_hDFCGF_MCSF: BioMAP Diversity Plus: hDFCGF Assay for Macrophage colony-stimulating factor (MCSF) Biomarker Activity (AID 2283060). The conditions noted are these: primary human foreskin fibroblasts; actives raise or lower the signal. The method in brief: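 Human foreskin fibroblast primary cultures; M-CSF measured by ELISA 24 hours after chemical dosing. Bidirectional fitting relative to DMSO, with overt cytotoxicity tracked by parallel SRB total-protein staining (0.1% SRB, 10% TCA fixation, 560 nm).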

Read-out in experiment [5]: TIMP metallopeptidase inhibitor 1 (TIMP1), TIMP1 (gene 7076)
Kind of experiment: BSK_hDFCGF_TIMP1: BioMAP Diversity Plus: hDFCGF Assay for TIMP metallopeptidase inhibitor 1 (TIMP1) Biomarker Activity (AID 2283062). Conditions: primary human foreskin fibroblasts; actives raise or lower the signal. In a few lines:
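Human foreskin fibroblast primary cultures dosed for 24 h; secreted/surface TIMP-1 quantified by ELISA. Bidirectional curve fitting against DMSO baseline; cytotoxicity tracked in parallel cultures by SRB total-protein staining.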

Read-out in experiment [6]: Monokine induced gamma interferon (MIG), CXCL9 (gene 4283)
Kind of experiment: BSK_hDFCGF_MIG: BioMAP Diversity Plus: hDFCGF Assay for Monokine induced gamma interferon (MIG) Biomarker Activity (AID 2283063). The conditions noted are these: primary human foreskin fibroblasts; actives raise or lower the signal. The method in brief:
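MIG/CXCL9 measured by ELISA 24 h after dosing primary human skin fibroblasts. Activity fitted in both directions against DMSO controls. Cytotoxicity was checked in parallel cultures by SRB staining read at 560 nm.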

Read-out in experiment [7]: Matrix Metallopeptidase 1 (MMP1), MMP1 (gene 4312)
Kind of experiment: BSK_hDFCGF_MMP1: BioMAP Diversity Plus: hDFCGF Assay for Matrix Metallopeptidase 1 (MMP1) Biomarker Activity (AID 2283064). Conditions: primary human foreskin fibroblasts; actives raise or lower the signal. In a few lines: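 ELISA read-out of MMP1 from human foreskin fibroblasts (primary skin cells), 24 h post-dose. Gain or loss of signal was fitted bidirectionally versus DMSO negative control; cytotoxicity was checked by SRB in parallel cultures.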

Read-out in experiment [8]: Vascular cell adhesion molecule 1 (VCAM1), VCAM1 (gene 7412)
Kind of experiment: BSK_hDFCGF_VCAM1: BioMAP Diversity Plus: hDFCGF Assay for Vascular cell adhesion molecule 1 (VCAM1) Biomarker Activity (AID 2283065). The conditions noted are these: primary human foreskin fibroblasts; actives raise or lower the signal. The method in brief:
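Human foreskin fibroblast primary cells dosed with chemical, VCAM-1 measured by ELISA at 24 h. Bidirectional curve fitting relative to DMSO as negative control/baseline.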

Read-out in experiment [9]: Plasminogen activator inhibitor-1 (PAI1), SERPINE1 (gene 5054)
Kind of experiment: BSK_hDFCGF_PAI1: BioMAP Diversity Plus: hDFCGF Assay for Plasminogen activator inhibitor-1 (PAI1) Biomarker Activity (AID 2283066). The conditions noted are these: primary human foreskin fibroblasts; actives raise or lower the signal. In a few lines:
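PAI-1 levels in human dermal foreskin fibroblasts were quantified by ELISA 24 h after dosing, with gain or loss analysed against DMSO. Overt cytotoxicity was checked by sulforhodamine B total-protein staining in parallel cultures.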

Read-out in experiment [10]: Intercellular Adhesion Molecule 1 (ICAM1), ICAM1 (gene 3383)
Kind of experiment: BSK_KF3CT_ICAM1: BioMAP Diversity Plus: KF3CT Assay for Intercellular Adhesion Molecule 1 (ICAM1) Biomarker Activity (AID 2283067). The conditions noted are these: primary human keratinocytes with fibroblasts; actives raise or lower the signal. In a few lines:
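Human keratinocyte–foreskin fibroblast co-culture was treated for 24 h. Cell-surface ICAM-1 was quantified by ELISA, fitted bidirectionally relative to DMSO. Cytotoxicity was checked in parallel cultures by SRB total-protein staining.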

Read-out in experiment [11]: Interferon-gamma inducible Protein 10 (IP10), CXCL10 (gene 3627)
Kind of experiment: BSK_KF3CT_IP10: BioMAP Diversity Plus: KF3CT Assay for Interferon-gamma inducible Protein 10 (IP10) Biomarker Activity (AID 2283068). Conditions: primary human keratinocytes with fibroblasts; actives raise or lower the signal. In a few lines: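 ELISA read-out of IP-10 after 24 h chemical dosing of human skin primary co-culture (keratinocytes, foreskin fibroblasts). Gain or loss of signal relative to DMSO, bidirectional curve fit.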

Experiment [12] can be described thus: BSK_KF3CT_SRB: Viability Assessment in the BioMAP Diversity Plus: KF3CT Assay (AID 2283069).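 Further: read 24 h after compound addition.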 Conditions: primary human keratinocytes with fibroblasts. In a few lines: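 SRB read-out at 560 nm (0.1% stain, TCA-fixed cells) gauges overt cytotoxicity in a human skin keratinocyte–fibroblast co-culture 24 h post-dosing. Signal change was fitted bidirectionally relative to DMSO control.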

Read-out in experiment [13]: Interleukin-1 alpha (IL1a), IL1A (gene 3552)
Kind of experiment: BSK_KF3CT_IL1a: BioMAP Diversity Plus: KF3CT Assay for Interleukin-1 alpha (IL1a) Biomarker Activity (AID 2283070). The conditions noted are these: primary human keratinocytes with fibroblasts; actives raise or lower the signal. The method in brief: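 Primary skin co-culture (keratinocytes, foreskin fibroblasts), 24 h exposure; ELISA for IL-1a; bidirectional curve fit vs DMSO.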

Read-out in experiment [14]: TIMP metallopeptidase inhibitor 2 (TIMP2), TIMP2 (gene 7077)
Kind of experiment: BSK_KF3CT_TIMP2: BioMAP Diversity Plus: KF3CT Assay for TIMP metallopeptidase inhibitor 2 (TIMP2) Biomarker Activity (AID 2283071). The conditions noted are these: primary human keratinocytes with fibroblasts; actives raise or lower the signal. In a few lines: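 TIMP-2 measured by ELISA at 24 h in human keratinocyte/fibroblast primary co-cultures exposed to chemicals. Both increases and decreases were fitted against DMSO. Parallel cultures were stained with SRB for total protein as an overt-cytotoxicity check.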

Read-out in experiment [15]: Transforming growth factor beta 1 (TGFb1), TGFB1 (gene 7040)
Kind of experiment: BSK_KF3CT_TGFb1: BioMAP Diversity Plus: KF3CT Assay for Transforming growth factor beta 1 (TGFb1) Biomarker Activity (AID 2283072). The conditions noted are these: primary human keratinocytes with fibroblasts; actives raise or lower the signal. The method in brief:
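ELISA quantifies TGF-b1 at 24 h post-dose in a primary human skin co-culture of keratinocytes and fibroblasts, with gain or loss judged against DMSO. Parallel SRB total-protein staining flags overt cytotoxicity.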

Read-out in experiment [16]: C-C motif chemokine 2 (Homo sapiens) (UniProt P13500)
Kind of experiment: BSK_KF3CT_MCP1: BioMAP Diversity Plus: KF3CT Assay for Monocyte Chemoattractant Protein 1 (MCP1/CCL2) Biomarker Activity (AID 2283073). Conditions: primary human keratinocytes with fibroblasts; actives raise or lower the signal. The method in brief:
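Human keratinocyte–foreskin fibroblast co-culture; MCP-1 measured by ELISA 24 h after dosing. Bidirectional fit vs DMSO; cytotoxicity tracked by SRB total protein in parallel cultures.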

Read-out in experiment [17]: Matrix Metallopeptidase 9 (MMP9), MMP9 (gene 4318)
Kind of experiment: BSK_KF3CT_MMP9: BioMAP Diversity Plus: KF3CT Assay for Matrix Metallopeptidase 9 (MMP9) Biomarker Activity (AID 2283074). Conditions: primary human keratinocytes with fibroblasts; actives raise or lower the signal. The method in brief: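 ELISA read-out of MMP-9 at 24 h post-dosing in a co-culture of human skin keratinocytes and foreskin fibroblasts. Gain or loss of signal was fitted in both directions against DMSO.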

Read-out in experiment [18]: urokinase plasminogen activator (uPA), PLAU (gene 5328)
Kind of experiment: BSK_KF3CT_uPA: BioMAP Diversity Plus: KF3CT Assay for urokinase plasminogen activator (uPA) Biomarker Activity (AID 2283075). Conditions: primary human keratinocytes with fibroblasts; actives raise or lower the signal. The method in brief: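 Skin co-culture (keratinocytes + foreskin fibroblasts), human primary; 24 h post-dose; uPA by ELISA; gain/loss fit vs DMSO baseline.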

Read-out in the next experiment: CD40, CD40 (gene 958)
Kind of experiment: BSK_LPS_CD40: BioMAP Diversity Plus: LPS Assay for CD40 Biomarker Activity (AID 2283076). Conditions: primary human HUVEC with PBMC; actives raise or lower the signal. The method in brief:
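HUVEC plus PBMC co-culture stimulated with LPS; CD40 quantified by ELISA 24 h after compound dosing. Fitting was bidirectional relative to DMSO. SRB staining of parallel cultures flagged overt cytotoxicity.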

The nature of experiment [19]: BSK_hDFCGF_SRB: Viability Assessment in the BioMAP Diversity Plus: hDFCGF Assay (AID 2283061).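 Further: cells exposed to compound for 24 h before the read.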 Conditions: primary human foreskin fibroblasts. In a few lines: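 Human foreskin fibroblasts in 96-well plates were treated 24 h. Total protein was measured by 0.1% SRB staining after 10% TCA fixation, read at 560 nm. Data were fitted bidirectionally against DMSO.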

The source made the active and inactive calls. How the source made its calls: active means hit-call score of the fitted dose curve at least 0.9, where 1 is the maximum; inactive means score below 0.9.

As for `Cc1cc(SC2=C(O)C[C@@](CCc3ccc(N)cc3)(C(C)C)OC2=O)c(C(C)(C)C)cc1CO`, the result in experiment [1], in [2], in experiment [3], in experiment [4], in experiment [5] and in experiment [6] was inactive. Further, the outcome in experiment [7], in [8], in experiment [9], in [10], in experiment [11] and in experiment [12] was inactive. Besides, the outcome in experiment [13], in [14], in experiment [15], in [16], in experiment [17] and in experiment [18] was inactive. Besides, in the experiment with CD40, CD40 (gene 958), the outcome was inactive.
On to `CSc1ccc(Oc2ccc(S(N)(=O)=O)cc2CN(C)C)cc1C`, for which the outcome in experiment [1], in experiment [2], in [4], in experiment [5], in experiment [6] and in experiment [7] was inactive. Further, the result in experiment [8], in experiment [9], in [10], in experiment [11], in [12] and in experiment [13] was inactive. The outcome in experiment [14] is “inactive”; in [15] it was “inactive”; in [16], “inactive”; in experiment [17] it was “inactive”; in experiment [18], “inactive”; in the experiment with CD40, CD40 (gene 958), “inactive”. The concentration at half-maximal activity (AC50) in [3] was 20 µM (active).
`Cc1ccc(C(C)(C)C)c(O)c1`: the outcome in experiment [1], in experiment [2], in experiment [3], in experiment [4], in [19] and in experiment [5] was inactive. Also, the outcome in [6], in experiment [7], in experiment [9], in experiment [10], in experiment [11] and in experiment [12] was inactive. The outcome was “inactive” in [13]; “inactive” in [15]; “inactive” in [16]; “inactive” in experiment [17]; “inactive” in experiment [18]; “inactive” with CD40, CD40 (gene 958).

The values are drawn from PubChem BioAssay (EPA / NIEHS).
